Screening results (PubChem BioAssay)
Compounds with a hit are over-represented: about 0.99% of the library has one in this group of screens.
WRN inhibitor = inhibitors of human WRN helicase; WRN helicase unwinding, fluorescent forked duplex, kinetic; Potency, µM (highest dose often 114 µM), for inactives: at the highest dose activity change, negative = inhibition, usual class: inhibitors; 360,000 tested, 0.46% active; AID 651768; note: nearly all actives have a fitted effect of over 55% in size
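Primary qHTS, 1536-well format. 20 nM WRN + compound, 15 min RT; start with 100 nM forked fluorophore/quencher duplex, 2 mM ATP (final); kinetic read ex 525/em 598 nm.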
L3MBTL1 block = L3MBTL1 (human) inhibition. AlphaScreen L3MBTL1–H3K9me1 peptide binding. Potency, µM (highest dose often 57.1 µM), inactives show top-dose activity, negative = inhibition, usual class: inhibitors. AID 485360. 230,000 tested, 0.66% active. Q9Y468; note: nearly all actives have a fitted effect of over 60% in size
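Read-out is AlphaScreen signal from streptavidin donor and nickel chelate acceptor beads (10 ug/mL final each) bridging L3MBTL1 (50 nM) and biotinylated K9-monomethylated H3(1-15) peptide (75 nM), after 30 min compound exposure at room temperature.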
FEN1 inh = blocks human flap endonuclease 1; P39748; Recombinant FEN1 flap cleavage, fluorescence, 15 min; Potency, µM (titrated, usually from 114 µM), inactives show top-dose activity change, negative = inhibition, usual class: inhibitors; 390,000 tested, 0.35% active; note: nearly all actives have a fitted effect of over 65% in size
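With each library titrated from low to high concentration, compounds met 10 nM FEN1 for 15 min at room temperature before 50 nM substrate was added; readings at 0 and 15 min fed four-parameter Hill curve fits.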
BLM helicase inh = inhibitors of human Bloom syndrome helicase BLM; P54132; recombinant BLM DNA unwinding, fluorescence dequenching; Potency, µM (doses to about 56.1 µM), inactives show at the highest dose activity change, negative = inhibition, hits mostly inhibitors; 350,000 tested, 0.2% active;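 note: plate controls were vehicle for no effect and no enzyme for full effect; nearly all actives have a fitted effect of over 35% in size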
RECQ1 helicase = inhibitors of human RECQ1 DNA helicase; P46063; RECQ1 DNA unwinding, red fluorescence kinetic read; Potency, µM (titrated, usually from 57.3 µM), for inactives: top-dose activity, negative = inhibition, hits mostly inhibitors; 240,000 tested, 0.54% active;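 note: plate controls were vehicle for no effect and no enzyme for full effect; nearly all actives have a fitted effect of over 30% in size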
Target sequence (P46063 whole entry, looked up): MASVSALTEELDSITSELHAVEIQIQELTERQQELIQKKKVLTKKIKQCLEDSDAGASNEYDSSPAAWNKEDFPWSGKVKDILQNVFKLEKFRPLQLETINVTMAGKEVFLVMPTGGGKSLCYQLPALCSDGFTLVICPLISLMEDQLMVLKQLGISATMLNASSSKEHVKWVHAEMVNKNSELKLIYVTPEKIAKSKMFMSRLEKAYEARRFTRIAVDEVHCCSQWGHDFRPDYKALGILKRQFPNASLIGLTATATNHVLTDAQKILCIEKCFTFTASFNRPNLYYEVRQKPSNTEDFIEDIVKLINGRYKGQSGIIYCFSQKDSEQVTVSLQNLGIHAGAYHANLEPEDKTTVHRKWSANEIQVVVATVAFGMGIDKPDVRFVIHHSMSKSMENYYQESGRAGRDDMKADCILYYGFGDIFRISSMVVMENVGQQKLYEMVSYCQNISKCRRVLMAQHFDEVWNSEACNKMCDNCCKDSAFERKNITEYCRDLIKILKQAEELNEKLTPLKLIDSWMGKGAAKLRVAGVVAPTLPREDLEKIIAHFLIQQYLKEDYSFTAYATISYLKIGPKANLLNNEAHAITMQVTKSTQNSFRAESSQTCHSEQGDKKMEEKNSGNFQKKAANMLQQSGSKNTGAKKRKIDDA
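RECQ1T1 50 nM; forked duplex (20 bp + 30-nt ss tails) 200 nM, ATP 2 mM final; pH 8.0, 2 mM MgCl2, 2.5 ug/ml poly(dI-dC); 15 min compound preincubation; discontinuous kinetic read over 2 h at RT.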
Active calls of the source: *; i = inactive; ? = inconclusive; / = not tested or not shown; [ ] = remark or other dose. Calls come from the whole dose curve; as a rule, active = well fitted curve in the direction sought with a large enough effect; inconclusive = small, poorly fitted or top-dose-only effect, or another doubt; inactive = no such curve, though single readings can be large; an effect the other way counts as inactive or inconclusive. Unless noted, % is set by controls: 0 for no effect and ±100 for the full control effect; potency is the fitted concentration of half-maximal effect.

SMILES | WRN inhibitor | L3MBTL1 block | FEN1 inh | BLM helicase inh | RECQ1 helicase
COC(=O)c1c(NC(=O)CCCOc2ccc(C)cc2)sc2c1CCCC2 | / | / | 1% | -3% | /
Cc1nc2ccc(N)cc2c(=O)n1Cc1ccc(Cl)cc1 | -17% | / | 2% | -1% | -4%
COc1cc2nc(N3CCCN(C)CC3)nc(NC3CCNCC3)c2cc1OC | / | / | 25µM* | / | /
CC(=O)c1cccc(NC(=O)c2ccc(S(=O)(=O)N3CCCCC3)cc2)c1 | -6% | ? | -10% | -1% | 5%
Cc1ccc(N2CCOCC2)c2c1C(=O)c1ccccc1C2=O | -12% | 14µM* | ? | -28% | 3%
Cc1noc(C)c1COc1ccc(C(=O)Nc2ccccn2)cc1 | 2% | / | -11% | -2% | /
COc1cc(C(=O)NC2CC(C)(C)NC(C)(C)C2)cc(OC)c1OC | 1% | -2% | -9% | -2% | -1%
Cc1nc2ccccc2oc1=O | / | / | / | 4% | i
O=S(=O)(Nc1c(O)ccc2ccccc12)c1cccc2ccccc12 | 22µM* | / | ? | / | /
O=C(O)c1ccccc1S(=O)(=O)NCC(O)COC1CCCCC1 (centres undefined) | -8% | 5% | 32% | -1% | 0%
COc1cc(/C=C2\SC(=S)N(NC(=O)c3cccnc3)C2=O)ccc1O | 50µM* | / | -32% | -4% | 25µM*
Cc1cc(C)nc(SCC(=O)Nc2ccccc2[N+](=O)[O-])n1 | -5% | 4% | -6% | -1% | -6%
CC(CCCC(C)(C)O)NCCO (centres undefined) | -2% | -3% | 8% | -1% | -6%
CC1(C)Cc2c(C#N)c(N3CCN(C(=O)c4ccccc4)CC3)nc(-c3ccco3)c2CS1 | ? | ? | -15% | 28µM* | -1%
O=C1c2ccccc2C(=O)C1(O)O | / | ? | / | / | 32µM*
Cn1nc(-c2ccccn2)nc2c(=O)n(C)c(=O)nc1-2 | -8% | / | -5% | 1µM* | 4.5µM*
COc1cc(N)c(Cl)cc1C(=O)OCCN1CCCCC1 | / | / | 11µM* | -2% | -5%
O=C(O)CN1C(=O)C=CC1=O | -13% | / | / | / | /
CC1CCCN(C(C(=O)NC2CCCCC2)c2cc3c(cc2[N+](=O)[O-])OCO3)C1 (centres undefined) | -15% | 11µM* | -9% | -30% | -6%
CCOC(=O)N1CCN(C(=O)CCC(=O)c2ccc(OCC)cc2)CC1 | 7% | / | -3% | -1% | /
O=Cc1cccn1-c1cccc([N+](=O)[O-])c1 | 2% | -3% | -5% | 4% | 0%
O=C(O)Cc1ccc(NC(=O)c2ccc3c(c2)C(=O)N(Cc2ccco2)C3=O)cc1 | 40µM* | / | -26% | -11% | /
COC(=O)c1ccccc1NC(=O)c1ccco1 | -33%[57.1 µM] | 16% | -3% | -5% | i
CCCN(C)CCCOc1cc2nc(N3CCCN(C)CC3)nc(NC3CCN(C)CC3)c2cc1OC | / | / | 28µM* | / | /
COc1cc(/C=C2/C(=O)NN(c3ccc(Cl)cc3)C2=O)cc(Br)c1O | -23% | -24% | 14% | -5% | /
SMILES | WRN inhibitor | L3MBTL1 block | FEN1 inh | BLM helicase inh | RECQ1 helicase
Cc1ccc(S(=O)(=O)N[C@H](C(=O)OCC(=O)NC(=O)NCc2ccco2)C(C)C)cc1 | -7% | -40% | -7% | / | /
Cc1ccc(NS(=O)(=O)c2cc([N+](=O)[O-])ccc2NNC(=S)Nc2cccc(Cl)c2)c(C)c1 | ? | 25µM* | ? | -1% | -2%
CC(C)Cc1ccc(S(=O)(=O)N2CCN(Cc3noc(CCC(=O)N4CCCCC4)n3)CC2)cc1 | / | / | 14% | -1% | /
C=CC1=C(C)C2=Cc3c(C=C)c(C)c4[n]3[Sn+2][n]3c(c(C)c(CCC(=O)O)c3=CC3=NC(=C4)C(C)=C3CCC(=O)O)=CC1=N2 | / | / | / | -22% | 40µM*
COc1ccc(CCNS(=O)(=O)c2cc(/C=C/C(=O)O)ccc2C)cc1OC | -1% | 5% | -8% | -1% | i
CNC(=S)N1CCc2sccc2C1C (centres undefined) | -10% | 12% | 8% | -5% | 12%
COc1ccc(Cn2c3nc4ccccc4nc3c3c(=O)n(Cc4ccco4)c(C)nc32)cc1 | / | / | / | ? | 3.5µM*
CCOC(=O)CCC(=O)O[C@H]1C(O[C@@H]2C(C)[C@H](O[C@H]3C[C@@](C)(OC)C(O)C(C)O3)C(C)C(=O)OC(CC)[C@@](C)(O)C(O)[C@H](C)C(=O)C(C)C[C@]2(C)O)OC(C)CC1N(C)C (some centres undefined) | / | / | / | -14% | 17%
CC[N+]1(C)CCC(O)(/C=C/c2ccccc2)C(C(=O)/C=C/c2ccccc2)C1 (centres undefined) | 11µM* | / | -3% | / | /
COc1cccc(C(=O)Nc2cccc3cccnc23)c1OC | 6% | 11% | -1% | -2% | /
Cc1[nH]n(-c2ccccc2)c(=O)c1N=Nc1c(O)cc(S(=O)(=O)N(C)C)c2ccccc12 | -4% | 7.9µM* | -21% | / | /
O=c1c2ccccc2sn1-c1ccccc1 | 50µM* | / | ? | -1% | -5%
Cc1cc(C(F)(F)F)nn1CC(=O)NNC(=S)Nc1ccc(Cl)cc1 | 0% | 0% | 0% | 0% | -2%
CCC(=O)OCOc1ccc(/C=C2/CCC(CN(C)C)C2=O)cc1 (centres undefined) | 11µM* | / | -15% | / | /
COc1ccccc1-c1nn2c(-c3cc(-c4ccccc4)n[nH]3)nnc2s1 | / | / | 5% | / | /
N#CC(C#N)=Cc1ccc(OC(=O)c2ccccn2)cc1 | -8% | 25µM* | 1% | -3% | -2%
Cn1ccnc1SCc1cccc([N+](=O)[O-])c1 | -2% | / | -11% | 0% | /
C/C(=N\NC(=O)c1c[nH]c2ccccc12)c1ccccn1 | -20% | 8.9µM* | 2% | -1% | -22%
CC(C)Cc1ccc(CN2CCCC(NC(=O)CCN3CCCCC3=O)C2)cc1 (centres undefined) | 5% | / | -2% | 1% | /
Oc1ccc(CN2CCCc3ccccc32)c2cccnc12 | -21% | 28µM* | -2% | -5% | 2%
Cc1ccc2nc(/C(C#N)=C\c3ccc(N4CCOCC4)o3)[nH]c2c1 | 45µM* | -9% | ? | -12% | 2%
COc1cc2nc(N3CCCN(C)CC3)nc(N3CCN(C)CC3)c2cc1OC | / | / | -4% | / | /
CC(C)=CCC/C(C)=C/CC/C(C)=C/CC/C(C)=C/CC1=C(C)C(=O)c2ccccc2C1=O | -8% | / | -2% | -20% | 8%
O=C(CN1CCN(Cc2ccccc2)CC1)N/N=C/c1cccs1 | 4% | ? | 16% | ? | -2%
CNc1cccc2c1C(=O)c1ccccc1C2=O | -27% | 8.9µM* | -16% | -15% | -17%
COc1cc2c(NC3CCN(C)CC3)nc(N3CCCN(C)CC3)nc2cc1OCCCN(C)C | / | / | 22µM* | / | /
COc1cc(N2C(=O)C=CC2=O)ccc1N1C(=O)C=CC1=O | 20µM* | / | 50µM* | / | /
CCn1c2ccccc2c2cc(NC(=O)COC(=O)c3ccc(NC(=O)CC#N)cc3)ccc21 | ? | 32µM* | ? | / | /
Cc1c(NC(=O)C(C)OC(=O)c2sc3ccccc3c2Cl)c(=O)n(-c2ccccc2)n1C (centres undefined) | 5% | 3% | -9% | -11% | 3%
